Source: PubChem
SMARCA2 act: activators of SMARCA2 function; MG213 cells, MMTV-luciferase reporter, dexamethasone, overnight; activation, % at 9.1 µM; hit rate 1% among 370,000; AID 652017; in the data active = activation above about 7.8%
MITF act: increases MITF-driven TRPM1 promoter luciferase signal; SK-MEL-5 TRPM1-promoter luciferase, 24 h; % of positive control, neutral wells = 0; activation, % at 12.5 µM; hit rate 0.75% among 300,000; AID 588334;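 active = mean activation of at least 80% with every replicate also reaching 80%; inconclusive = mean reaches 80% but some replicate falls short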
HSF-1 act: increases HSF-1 driven luciferase reporter signal; NIH3T3-HGL HSF-1 luciferase reporter, MG132, 8 h; 100% = twice DMSO control signal; activation, % at 9 µM; hit rate 1.7% among 300,000; AID 504408;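 active = mean replicate activation of at least 50% with a set share of replicates each reaching 50%; inconclusive = only one of those two conditions met; inactive = mean below 50% and too few replicates reaching it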
esBAF inh: inhibitors of esBAF chromatin remodeling in mouse ES cells. Bmi1-luciferase knock-in reporter, 24 h; 100% = twice the neutral-well signal. reporter increase, % at 12.5 µM. hit rate 2% among 350,000. AID 602393; in the data active = activation above about 40%; inconclusive = no clear call, values can overlap the other calls;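 note: a rise in the Bmi1 reporter signal indicates esBAF inhibition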
HSF1 inh: HSF1 inhibition. activity change, negative = inhibition, % at 7.5 µM (by protocol). hit rate 0.77% among 300,000. NIH3T3-HGL HSE-luciferase, MG132-induced, luminescence 8 h; hits give low values;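 active = more than half of replicate wells show activity change below -50%, luminescence cut by over half; inconclusive = some wells, but at most half, below -50%; inactive = no replicate well below -50%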;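 note: luciferase reports HSF-1 transcriptional activity via heat shock element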
Wnt act: activators of Wnt/beta-catenin signaling | Wnt/beta-catenin reporter cell assay, activator, plate reader | activation, % at 9.35 µM | hit rate 1.2% among 300,000; in the data active = activation above about 30%, passing the limit was not always enough; inconclusive = no clear call, values can overlap the other calls
Numbers stand for hits; 0 = inactive; ? = inconclusive; - = not tested or not shown. Sampled rows, rich in hits. Any-hit rate of the full collection: about 4.3%.

SMILES	SMARCA2 act	MITF act	HSF-1 act	esBAF inh	HSF1 inh	Wnt act
c1cc2c(cc1-c1ccc3c(c1)OCO3)CNCc1cnnn1-2	0	-	-	51	-	0
CCOc1cc(C2NCc3ccccc3-n3cccc32)ccc1OC (stereo not given)	0	0	0	0	0	0
CCN(CC)P(=O)(NC(=O)c1cccn1C)N(CC)CC	0	0	0	-	-84	0
CCOc1cc2c(cc1OCC)-n1cccc1C(c1ccccc1F)NC2 (stereo not given)	0	0	0	0	0	0
Cc1cc(N=Nc2ccccc2C)ccc1N	0	0	0	0	0	55
CCC(=O)N1[C@@H]2c3ccc(-c4cccc(F)c4)c(=O)n3C[C@H]1[C@H](CO)[C@H]2C(=O)OC	-	-	-	0	-	-
CN1C(=O)C(=Cc2ccccc2OCc2ccccc2Cl)C(=O)N(C)C1=O	0	0	0	-	0	0
NCC(=O)c1ccccc1	0	0	-	67	-	0
O=[N+]([O-])c1ccc(N2CCCC2)c2ccncc12	0	0	0	-	-60	0
COc1cc(C2NCc3ccccc3-n3cccc32)ccc1O (stereo not given)	0	0	54	0	0	0
CCCCn1c(NS(=O)(=O)c2ccc(C)cc2)c(C(=O)OCC)c2nc3ccccc3nc21	0	0	0	-	0	0
Cc1noc(C)c1CSCC(=O)Nc1ccc(C#N)c(Cl)c1	0	0	-	0	-	0
C=C1C(=O)O[C@@H]2C[C@@H](C)[C@@H]3C=CC(=O)[C@@]3(C)[C@@H](O)[C@H]12	0	0	0	0	-92	0
C/C=C/c1ccc([C@@H]2[C@@H](CO)N3CCCCN(C(=O)Cc4ccncc4)C[C@H]23)cc1	-	-	-	0	-	-
O=C(O)[C@H]1[C@H](CO)[C@H]2Cn3c(ccc(-c4cccnc4)c3=O)[C@@H]1N2C(=O)Nc1cc(F)ccc1F	-	-	-	0	-	-
COC(=O)[C@H]1[C@H](CO)[C@H]2Cn3c(ccc(/C=C/c4ccccc4)c3=O)[C@@H]1N2Cc1ccccc1F	-	-	-	0	-	-
CCC(=Nc1ccccc1N)c1c(O)[nH]c(=O)[nH]c1=O	0	0	0	51	0	0
Fc1cccc(-c2ccc3c(c2)CNCc2cnnn2-3)c1	0	-	-	43	-	0
O=C(O)[C@@H]1[C@@H](CO)[C@@H]2Cn3c(ccc(-c4cccnc4)c3=O)[C@H]1N2S(=O)(=O)c1ccccc1F	-	-	-	0	-	-
CCN(CC)c1ccc(/C=C2\C(=O)NC(=S)N(C)C2=O)o1	0	-	0	0	0	37
COC(=O)[C@@H]1[C@@H](CO)[C@@H]2Cn3c(ccc(C4=CCCC4)c3=O)[C@H]1N2S(=O)(=O)c1cn(C)cn1	-	-	-	0	-	-
CC=Cc1ccc2n(c1=O)C[C@@H]1[C@@H](CO)[C@H](C(=O)OC)[C@H]2N1CC1CCOCC1 (mixture of isomers)	-	-	-	0	-	-
CCCCn1c(NC(=O)c2ccco2)c(C(=O)OCC)c2nc3ccccc3nc21	0	0	71	0	0	-
CCCN1[C@@H]2Cn3c(ccc(-c4ccccc4)c3=O)[C@H]1[C@@H](C(=O)OC)[C@@H]2CO	-	-	-	0	-	-
CCOC(=O)c1ccc(N=C(C)c2c(O)[nH]c(=O)[nH]c2=O)cc1	0	-	0	-	-63	0
SMILES	SMARCA2 act	MITF act	HSF-1 act	esBAF inh	HSF1 inh	Wnt act
COC(=O)[C@H]1[C@H](CO)[C@H]2Cn3c(cccc3=O)[C@@H]1N2C(=O)C1CCCC1	-	-	-	0	-	-
Nc1ccc(N=Nc2ccccc2)cc1	0	0	0	-	0	0
NNP(=O)(CC(=O)c1ccccc1)c1ccccc1 (stereo not given)	0	-	0	-	0	0
COC(=O)C[C@H]1CC[C@@H]2NC[C@@H](O)COC[C@H]2O1	-	-	-	0	-	-
N#Cc1cc2c(nc1SCC(=O)Nc1ccc(Cl)cc1)C1CCN2CC1	0	0	0	46	0	0
COC(=O)[C@@H]1[C@@H](CO)[C@@H]2Cn3c(ccc(-c4ccncc4)c3=O)[C@H]1N2S(=O)(=O)c1ccccc1F	-	-	-	0	-	-
CN1CCN(c2ccc([N+](=O)[O-])c3cccnc23)CC1	0	0	0	0	-57	-
COC(=O)C[C@@H]1CC[C@H]2NC[C@@H](O)COC[C@@H]2O1	-	-	-	0	-	-
C/C=C/c1ccc([C@H]2[C@H]3CN(C(=O)Cc4ccncc4)CCCCN3[C@H]2CO)cc1	-	-	-	0	-	-
CCOc1cc2c(cc1OCC)-n1cccc1C(c1cccc(OCC)c1O)NC2 (stereo not given)	0	0	51	0	0	0
CC=Cc1ccc2n(c1=O)C[C@@H]1[C@@H](CO)[C@H](C(=O)O)[C@H]2N1S(=O)(=O)c1ccccc1F (mixture of isomers)	-	-	-	0	-	-
CCN(CC)c1ccc(/C=C/[N+](=O)[O-])cc1	0	0	?	0	0	0
CC1(C)CN=C(Nc2nc3ccccc3s2)S1	0	0	54	50	0	-
N#CC1C(C#N)C2CCC1C1C2N1c1ccccc1 (stereo not given)	0	0	-	0	-	47
COc1ccc(-c2nc3ccccc3c(=O)n2-c2cccnc2)cc1	0	0	0	-	-69	0
COC1C(C)OC(OC2CC(C)(O)Cc3cc4c(c(O)c32)C(=O)c2c(O)cc3c(c2C4=O)OC2OC3(C)C(O)C(N(C)C)C2O)C(OC)C1(C)OC (stereo not given)	0	0	71	-	71	0
C[C@@H]1C[C@H]2OC(=O)C3(CO3)[C@H]2[C@H](O)[C@]2(C)C(=O)C3OC3[C@@H]12 (stereo not given in full)	-	-	0	-	0	-
COc1cc(C(c2c(C)[nH]n(-c3ccccc3)c2=O)c2c(C)[nH]n(-c3ccccc3)c2=O)cc(OC)c1OC	0	0	55	0	0	0
COC(=O)[C@@H]1[C@@H](CO)[C@@H]2Cn3c(ccc(C4=CCCC4)c3=O)[C@H]1N2Cc1ccccn1	-	-	-	0	-	-
Cc1ccc2nc(N3CCC(C(=O)N4CCC5(CC4)OCCO5)CC3)sc2c1	0	0	0	0	0	-
COC(=O)C(O)(c1c(C)[nH]n(-c2ccccc2)c1=O)C(F)(F)F (stereo not given)	0	0	0	-	0	-
N#Cc1cc2c(nc1SCC(=O)Nc1cc(Cl)ccc1Cl)C1CCN2CC1	0	0	0	58	0	0
COc1cc(/C=C/[N+](=O)[O-])ccc1O	0	0	274	0	0	0
CCCCn1c(O)c(C(C)=Nc2ccc(C(=O)O)cc2)c(=O)[nH]c1=O	0	0	0	0	0	0
CN1C(=O)C(=Cc2c(OCc3cnc(Cl)s3)ccc3ccccc23)C(=O)N(C)C1=O	0	0	61	50	0	0
CCSC(=O)N1CCCCCC1	7.8	0	-	0	-	0
NC(Cc1nc2ccccc2[nH]1)c1ccc(Cl)cc1 (stereo not given)	0	-	88	-	0	0
O=C(C1CCN(c2nc3ccc(Br)cc3s2)CC1)N1CCC2(CC1)OCCO2	0	0	0	64	0	-
CCCN1[C@@H]2c3ccc(-c4ccc(OC)cc4)c(=O)n3C[C@H]1[C@H](CO)[C@H]2C(=O)OC	-	-	-	0	-	-
